Screen size: about 310,000 compounds; about 14,000 (4.5%) showed an effect of 50% or more. The effect is printed as a negative number. The entries come from a sample that favours strong results as a whole.
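Note: peak tail current of the secondary pulse compared with the same well before compound.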

The target in this experiment is human ether-à-go-go-related gene (hERG) potassium channel (human, UniProt Q12809). Description: primary screen, population patch clamp on CHO cells stably expressing hERG; higher = less effect of the substance.
human ether-à-go-go-related gene (hERG) potassium channel, sequence (Q12809 whole entry, looked up): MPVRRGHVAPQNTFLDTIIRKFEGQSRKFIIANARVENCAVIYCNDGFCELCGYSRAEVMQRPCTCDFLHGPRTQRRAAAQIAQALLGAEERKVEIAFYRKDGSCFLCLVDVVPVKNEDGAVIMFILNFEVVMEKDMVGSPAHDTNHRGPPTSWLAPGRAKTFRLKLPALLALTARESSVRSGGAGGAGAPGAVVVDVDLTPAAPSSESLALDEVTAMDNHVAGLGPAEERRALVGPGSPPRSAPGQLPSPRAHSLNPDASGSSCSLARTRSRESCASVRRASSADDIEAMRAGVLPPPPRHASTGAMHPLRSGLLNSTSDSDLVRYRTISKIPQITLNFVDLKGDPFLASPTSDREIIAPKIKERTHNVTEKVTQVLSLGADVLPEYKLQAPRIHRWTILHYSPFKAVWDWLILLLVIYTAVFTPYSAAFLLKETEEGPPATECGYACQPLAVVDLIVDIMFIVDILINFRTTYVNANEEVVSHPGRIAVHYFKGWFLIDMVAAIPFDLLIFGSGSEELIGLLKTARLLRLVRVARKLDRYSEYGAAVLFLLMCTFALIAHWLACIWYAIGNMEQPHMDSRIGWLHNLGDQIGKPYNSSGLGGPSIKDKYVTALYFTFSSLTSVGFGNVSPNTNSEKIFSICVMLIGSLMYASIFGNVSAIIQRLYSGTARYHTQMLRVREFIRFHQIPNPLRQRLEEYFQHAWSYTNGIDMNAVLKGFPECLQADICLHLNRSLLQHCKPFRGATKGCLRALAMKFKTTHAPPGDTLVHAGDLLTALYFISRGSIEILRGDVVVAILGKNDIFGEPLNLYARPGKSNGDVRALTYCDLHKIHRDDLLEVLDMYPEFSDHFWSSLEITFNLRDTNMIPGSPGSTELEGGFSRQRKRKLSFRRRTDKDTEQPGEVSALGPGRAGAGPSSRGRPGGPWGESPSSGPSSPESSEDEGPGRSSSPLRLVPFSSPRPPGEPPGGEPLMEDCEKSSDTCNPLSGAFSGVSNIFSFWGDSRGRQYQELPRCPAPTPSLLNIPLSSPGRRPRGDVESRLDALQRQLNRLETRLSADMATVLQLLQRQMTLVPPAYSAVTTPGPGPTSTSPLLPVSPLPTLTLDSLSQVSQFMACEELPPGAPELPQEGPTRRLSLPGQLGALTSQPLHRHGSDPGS
Regarding `COc1ccc(-c2nnc(OCc3ccccc3)c3ccccc23)cc1`, the “hERG current change (%, negative = inhibition) at 10uM” value amounted to 1.82%. With `Cn1cnnc1SCC(=O)N1N=C2/C(=C/c3ccco3)CCCC2C1c1ccco1` (stereo not drawn), the “hERG current change (%, negative = inhibition) at 10uM” value is reported as -25.6%. As to `CCC(=O)N(CCC(Cc1ccccc1)c1ccco1)Cc1ccco1` (stereo not drawn), the “hERG current change (%, negative = inhibition) at 10uM” value was -1.81%. In the case of `Cc1c[nH]c2cccc(OCC(O)CNC(C)(C)C)c12.Cl` (stereo not drawn), the “hERG current change (%, negative = inhibition) at 10uM” value came to -8.91%.

Consider `COc1ccc(/C=N\N2CCN(Cc3ccccc3Cl)CC2)cc1.Cl`, for which the “hERG current change (%, negative = inhibition) at 10uM” value is -62.4%. For `CN(C)CCNC(=O)c1csc(Nc2cccc3ccccc23)n1`, the “hERG current change (%, negative = inhibition) at 10uM” value is given as -55.4%. As to `O=C(c1ccc(CS(=O)Cc2ccc(Cl)cc2)o1)N1CCN(c2ccccn2)CC1` (stereo not drawn), the “hERG current change (%, negative = inhibition) at 10uM” value was -61.2%.

As to `O=C(C[n+]1ccc(C(=O)NCc2ccccc2)cc1)c1ccc2c(c1)OCCO2.[Br-]`, the “hERG current change (%, negative = inhibition) at 10uM” value is listed as 12.9%. Turning to `Cc1ccc(C(=O)C(C)OC(=O)Cc2c[nH]c3ccccc23)cc1` (stereo not drawn), the “hERG current change (%, negative = inhibition) at 10uM” value is 1.64%.

Regarding `COc1ccc(N2CCN(C(=O)NC3CC(=O)N(c4ccc(OC)cc4)C3)CC2)cc1` (stereo not drawn), the “hERG current change (%, negative = inhibition) at 10uM” value is given as -35.9%.

For `Cl.N=c1n(CCO)c2ccccc2n1Cc1ccc(Cl)cc1`, the “hERG current change (%, negative = inhibition) at 10uM” value was -40.1%. On to `COc1ccc(C(=O)N2CCCC(CNC(=O)c3ccc(F)cc3)C2)cc1OC` (stereo not drawn), for which the “hERG current change (%, negative = inhibition) at 10uM” value is given as 3.14%. In the case of `CC(C)(C)[C@]1(O)CCN2C[C@H]3c4ccccc4CCc4cccc(c43)[C@@H]2C1.Cl`, the “hERG current change (%, negative = inhibition) at 10uM” value was -78.3%. The value for `CCc1ccc(NC(=O)CSc2nc3ccccc3c(=O)n2CCCC(=O)N2CCCC2)cc1` was -27.9%; that for `O=C(CSc1ccc2nnc(-c3ccccn3)n2n1)Nc1ccc2c(c1)OCCO2` was -40.6%; that for `Cc1ccc(C(=O)N/C(=C\c2cn(C)c3ccccc23)C(=O)NCCCn2ccnc2)cc1` was -7.74%. As for `CCN(CC)S(=O)(=O)c1ccc(N2CCOCC2)c(NC(=O)CNCCc2ccccc2)c1.O=C(O)C(=O)O`, the “hERG current change (%, negative = inhibition) at 10uM” value is given as -63.8%. In the case of `CCn1nc(C)c(CN2CCCC(CO)(Cc3cccc(Cl)c3)C2)c1C` (stereo not drawn) it was -40.8%; in that of `Fc1ccc(NC(=S)N2CCN(C/C=C/c3ccccc3)CC2)c(F)c1`, -25.8%; in that of `Cc1ccc(O)c(-c2cc(-c3cccc(F)c3)n[nH]2)c1`, 23.6%. With `Cc1ccc(C(=O)Nc2ccc(Cl)cc2C(=O)c2ccccc2)cc1`, the “hERG current change (%, negative = inhibition) at 10uM” value is 17.1%. The value for `Cc1ccc(CNc2nc3ccccc3n3cnnc23)cc1` was -6.53%; that for `COc1ccc(-n2nnnc2SCc2nc3ccccc3s2)cc1` was -5.94%. Regarding `C#Cc1ccc([C@H]2C=C(C(=O)N3CCN(Cc4ccccc4)CC3)O[C@@H](OCC)[C@@H]2CCCO)cc1`, the “hERG current change (%, negative = inhibition) at 10uM” value is listed as -19.6%. `COc1ccc(Nc2nc(N)nc(CN3CCN(c4ccc(F)cc4)CC3)n2)cc1`: the “hERG current change (%, negative = inhibition) at 10uM” value is given as -69.5%.

On to `Cc1nn(C)c(C)c1S(=O)(=O)N(CC(=O)NCCCOC(C)C)c1ccc(C(C)C)cc1`, for which the “hERG current change (%, negative = inhibition) at 10uM” value was -69.6%. In the case of `COCCn1c(-c2ccc(F)cc2)nc2oc3cc(OC)ccc3c(=O)c2c1=O` it was -19.6%; in that of `Cn1c(N2CCOCC2)c(C#N)c2ccccc21`, -3.19%; in that of `COC(=O)c1ccc(C2c3c(oc4ccc(Cl)cc4c3=O)C(=O)N2CCN2CCOCC2)cc1` (stereo not drawn), -35.2%. On to `COc1ccc(/C=C/C(=O)NCCCN2CCOCC2)cc1`, for which the “hERG current change (%, negative = inhibition) at 10uM” value is listed as -29.4%.

Regarding `Cc1sc2nc(CN3CCOCC3)nc(NS(=O)(=O)c3ccc4c(c3)OCCO4)c2c1C`, the “hERG current change (%, negative = inhibition) at 10uM” value is recorded as 6.33%. As to `O=C1CCC(=O)N1c1ccc(-c2nc3ccccc3s2)cc1`, the “hERG current change (%, negative = inhibition) at 10uM” value is reported as 16%. With `COc1cccc(S(=O)(=O)NC2CCN(C#N)C2)c1` (stereo not drawn), the “hERG current change (%, negative = inhibition) at 10uM” value was 9.23%. The value for `O=C(/C=C/c1ccc(Cl)cc1)NCCCN1CCOCC1` was -71%; that for `COc1ccc(NC(C)=O)cc1NC(=O)CSc1nnc(-c2ccccn2)n1C` was -7.69%; that for `CCOC(=O)Cn1nc(C)c(NC(=O)COc2ccc(C)c(C)c2)c1C` was 12.2%. The value for `O=C(NCCCN1CCOCC1)c1ccc(Sc2ccc(F)cc2)c([N+](=O)[O-])c1` was -33.3%. As to `CN(C)C(=S)Nc1cccc(C(F)(F)F)c1`, the “hERG current change (%, negative = inhibition) at 10uM” value was 5.67%. The value for `CCOC(=O)c1ccccc1NC(=O)c1ccc(NS(C)(=O)=O)cc1` was -54.7%; that for `COc1ccc(CNC(=O)C2CCN(c3nccs3)CC2)cc1` was -31.8%. In the case of `CC(=O)c1ccc(N2CCN(C(=O)c3cc4c(-c5ccccc5F)nn(C)c4s3)CC2)cc1` it was -20.7%. In the case of `CCCN1CCC(CCOc2ccccc2)(C(=O)OCC)CC1`, the “hERG current change (%, negative = inhibition) at 10uM” value is on record as -58.5%. Consider `CCN(CC)S(=O)(=O)c1ccc(C(=O)NCC2(N3CCOCC3)CCCCC2)cc1`, for which the “hERG current change (%, negative = inhibition) at 10uM” value is listed as -67.3%.

Regarding `CCc1ccc(NC(=O)CSc2ccc(-c3ccco3)nn2)cc1`, the “hERG current change (%, negative = inhibition) at 10uM” value was -16.6%. On to `COC(=O)/C(=C\c1cc(OC)c(OC)c(OC)c1)c1nc2ccccc2[nH]1.Cl`, for which the “hERG current change (%, negative = inhibition) at 10uM” value is recorded as 19%. As to `Cc1cc(CN(C)C)c(OC(=O)N(C)C)cc1C.Cl`, the “hERG current change (%, negative = inhibition) at 10uM” value is given as 16.1%. For `Cc1ccc(CNC(=O)CCC2CCCN(C(=O)c3ccc4c(c3)OCO4)C2)o1` (stereo not drawn), the “hERG current change (%, negative = inhibition) at 10uM” value was -20.5%.

Turning to `O=C(NNc1ncccc1-n1cccc1)c1ccc(Cl)cc1`, the “hERG current change (%, negative = inhibition) at 10uM” value is -15.4%. `CCN1C(=O)[C@H]2[C@@H](c3ccc(Cl)cc3)N3C(=O)CN(CCOC)C(=O)[C@@]3(C)[C@H]2C1=O`: the “hERG current change (%, negative = inhibition) at 10uM” value was 3.18%. With `CCOc1ccc(S(N)(=O)=O)cc1-c1nc2c(C(C)(C)C)nn(C)c2c(=O)[nH]1`, the “hERG current change (%, negative = inhibition) at 10uM” value is given as 10.9%. As to `Clc1ccc(OCCN2CCCCC2)c(Cl)c1.O=C(O)C(=O)O`, the “hERG current change (%, negative = inhibition) at 10uM” value was -16.2%.

For the compound `O=C(CN1CCC(NC(=O)c2cccc(F)c2)CC1)Nc1ccc(Br)cc1`, the “hERG current change (%, negative = inhibition) at 10uM” value was -73%. Take `COc1ccc(N=N/C(C(C)=O)=C(/C)O)cc1`: the “hERG current change (%, negative = inhibition) at 10uM” value is -24.5%.

`CC1CC(C)CN(CCCNC(=O)c2cc3c(s2)-c2ccccc2OC3)C1` (stereo not drawn): the “hERG current change (%, negative = inhibition) at 10uM” value is -70.2%. For the compound `COc1ccc(C(=O)Nc2cc(Cl)ccc2-n2cncn2)c(OC)c1OC`, the “hERG current change (%, negative = inhibition) at 10uM” value is given as -14.4%. `COc1ccccc1-c1nnc(SCc2nc3ccccc3s2)n1C`: the “hERG current change (%, negative = inhibition) at 10uM” value turned out to be -17%. Consider `Cc1cc(=O)n2nc(N3CCC(C(=O)NCc4ccc(F)cc4)CC3)sc2n1`, for which the “hERG current change (%, negative = inhibition) at 10uM” value is -55.5%. `COc1ccc(S(=O)(=O)NCc2ccc(C(=O)N(C)Cc3ccco3)cc2)cc1`: the “hERG current change (%, negative = inhibition) at 10uM” value was -19.1%. In the case of `COc1ccc(CCN(Cc2cccs2)S(=O)(=O)c2ccc(-n3cnnn3)c(OC)c2)cc1OC` it was 10.4%; in that of `O=C(NCc1nc2ccccc2[nH]1)c1cccc(S(=O)(=O)N2CCCCC2)c1`, 13.9%; in that of `COc1cccc(N2CCN(C(=O)c3ccc(CS(=O)Cc4ccccc4Cl)o3)CC2)c1` (stereo not drawn), -70.7%. The value for `CC1CCCN(CCOc2ccc3ccccc3c2Br)C1.O=C(O)C(=O)O` (stereo not drawn) was -69%. Take `CCOc1ccc(S(=O)(=O)n2ccnc2C)cc1`: the “hERG current change (%, negative = inhibition) at 10uM” value is on record as 14.5%. As to `Cc1cc(C)n(-c2ccc(C(=O)N3CCC(CO)(Cc4ccccc4)CC3)cc2)n1`, the “hERG current change (%, negative = inhibition) at 10uM” value is recorded as 9.21%. Consider `CN(C)C(=O)c1cc2cc([N+](=O)[O-])ccc2s1`, for which the “hERG current change (%, negative = inhibition) at 10uM” value came to -38.9%.

As to `O=C(NC(=S)Nc1ccccc1N1CCOCC1)c1ccco1`, the “hERG current change (%, negative = inhibition) at 10uM” value turned out to be 9.73%. The value for `COCCN(Cc1cc2c(C)cc(C)cc2nc1Cl)C(=O)c1ccccc1F` was 44.3%; that for `CCCn1c(=N)n(CC(O)COc2cccc(C)c2)c2ccccc21.Cl` (stereo not drawn) was -71.3%; that for `CCCN(CCC)CCCNC(=O)c1cc2cc3ccc(Cl)cc3nc2o1` was -61%. Regarding `Cn1c(C(=O)NCc2cccnc2)cc2sccc21`, the “hERG current change (%, negative = inhibition) at 10uM” value is reported as -10.2%. `COCc1nc(-c2ccc(-c3ccccc3)nc2OC)no1`: the “hERG current change (%, negative = inhibition) at 10uM” value is -2.5%. The value for `Cc1cccc(-c2nnc3n2N=C(c2ccccc2Br)CS3)c1` was -14.4%; that for `Cc1ccc2cccc(Oc3ncnc4scc(-c5ccc(Cl)cc5)c34)c2n1` was 3.87%. As to `O=C(Nc1ccccc1)c1ccncc1`, the “hERG current change (%, negative = inhibition) at 10uM” value is given as 1.31%.

Consider `COc1ccc(CCN2C(=O)c3ccccc3NC2c2cc(Cl)c(O)c(OC)c2)cc1` (stereo not drawn), for which the “hERG current change (%, negative = inhibition) at 10uM” value is reported as -4.85%. Take `NC(=O)CN(C/C=C/c1ccccc1)C/C=C/c1ccccc1`: the “hERG current change (%, negative = inhibition) at 10uM” value is reported as 20.6%. In the case of `CC1(C)CC2CC(C)(CN2C(=O)c2cc(-c3ccccc3O)on2)C1` (stereo not drawn), the “hERG current change (%, negative = inhibition) at 10uM” value is 12.7%. For `Cc1ccc(S(=O)(=O)N2[C@@H](c3ccccc3)C(C(=O)O)=CC[C@H]2c2ccc(Cl)cc2)cc1`, the “hERG current change (%, negative = inhibition) at 10uM” value is 18.6%. As to `O=C(/C=C/c1ccc(OC(F)F)cc1)OCC(=O)N1CCN(C(=O)c2ccco2)CC1`, the “hERG current change (%, negative = inhibition) at 10uM” value is -71%. Regarding `CCOc1cccc(CN2CCCC(C(=O)Nc3ccc(-c4ccn[nH]4)cc3)C2)c1O` (stereo not drawn), the “hERG current change (%, negative = inhibition) at 10uM” value stood at -29.5%. Consider `CCN1CCN(c2nc(N)c([N+](=O)[O-])c(Nc3cccc(C)c3)n2)CC1`, for which the “hERG current change (%, negative = inhibition) at 10uM” value was -45%. As for `COc1ccc(OC)c(N2C(=O)NC(=O)C(CCc3ccncc3)(CCc3ccncc3)C2=O)c1`, the “hERG current change (%, negative = inhibition) at 10uM” value is reported as -41.2%.

`CCn1c(SC(C)C)nnc1C1CCN(S(=O)(=O)c2ccc(OC)cc2)CC1`: the “hERG current change (%, negative = inhibition) at 10uM” value is reported as -20.6%. As for `CC1C(=O)C(C)C(c2ccco2)NC1c1ccco1.Cl` (stereo not drawn), the “hERG current change (%, negative = inhibition) at 10uM” value is listed as 13.9%.

For the origin of these results see publication PMC4336329 (PLoS ONE, 2015).
